Structures are written as SMILES. About 79,000 compounds went through this panel and 15% of them were active in at least one assay; those are over-represented in the sample as a whole. Values without a mark were called inactive. Activity calls are given as the source filed them. No stated cut-off is given here; in the data, active means growth inhibition above about 70%; inactive means the rest.

Data on 18 compounds can be found in PubChem BioAssay (NCI).

This experiment in a line: NCI Yeast Anticancer Drug Screen. Data for the bub3 strain (AID 167). To be noted: S. cerevisiae bub3 mutant strain, at 50.0 µM, active compounds read high. The procedure, abridged: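 Mutant yeast screening strain plus compound; vehicle-treated cultures serve as the 0% inhibition reference.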
With `C/C=C(\C)C(=O)N/N=C\C=C\c1ccccc1`, the growth inhibition was -16.1%. In the case of `CN(C)OC(=O)Nc1cccc([N+](=O)[O-])c1`, the growth inhibition is 4.8%. For the compound `O=S(=O)(Nc1cccc(Cl)c1)c1ccc(Cl)cc1`, the growth inhibition is 99.7% (active). As for `BrCCC1(CCBr)CCCCC1`, the figure is 48.6%. The same measure for `CN(C)CCCCCCNCCC#N`: -28.4%. `COC(=O)c1ccc(C(=O)OC)c2nc3cc(C)ccc3nc12`: the growth inhibition is 8.65%. The same measure for `COc1ccc(C(=O)c2ccc(OC)c3ccccc23)c2ccccc12`: 3.35%.

Turning to `CC1C=CCCC1COC(=O)C(=O)OCC1CC=CCC1C` (stereo not drawn), the growth inhibition is 31.9%. In the case of `CCN(CC)c1ncnc2n[nH]nc12`, the growth inhibition was -28.5%.

Consider `COC1(OC)C(c2ccc(Cl)cc2)C(C#N)(C#N)C1(OC)OC` (stereo not drawn), for which the growth inhibition is -1.15%. The same measure for `Cc1cc(Br)cc(C)c1NC(=O)C(=O)C1C(=O)C(CC2C(=O)c3ccccc3C2=O)C(=O)CC1(C)C` (stereo not drawn): 4.35%; for `CCN(CC)CCCNc1ncnc2onc(C)c12`: 1.45%; for `CC(C)CC(CCl)Cc1nc2ccccc2[nH]1` (stereo not drawn): 33.6%. As for `COc1ccc(OCOCOc2ccc(OC)cc2)cc1`, the figure is 42.9%. As for `CCN(CC)Cc1cc(N)cc(N=Nc2ccc3c(c2)c2ccccc2n3CC)c1O`, the figure is -3.4%; as for `CCOC(=O)CNC(=O)NC`, -6.25%; as for `S=P(c1ccccc1)(c1ccccc1)C(P(c1ccccc1)c1ccccc1)P(c1ccccc1)c1ccccc1`, 33.5%.

Regarding `c1ccc(N2CCN(c3ccccn3)CC2)nc1`, the growth inhibition is -13.7%.
